DRD3 agonist = qHTS of D3 Dopamine Receptor Agonist: qHTS; D(3) dopamine receptor (Homo sapiens), P35462; D3R DiscoveRx beta-arrestin cells, luminescence, 90 min; max activation, %; 0.58% of 410,000 active; AID 652048, 2013; in the data active means max activation above about 30%; further: 0% is about no effect
Target sequence (P35462 whole entry, looked up): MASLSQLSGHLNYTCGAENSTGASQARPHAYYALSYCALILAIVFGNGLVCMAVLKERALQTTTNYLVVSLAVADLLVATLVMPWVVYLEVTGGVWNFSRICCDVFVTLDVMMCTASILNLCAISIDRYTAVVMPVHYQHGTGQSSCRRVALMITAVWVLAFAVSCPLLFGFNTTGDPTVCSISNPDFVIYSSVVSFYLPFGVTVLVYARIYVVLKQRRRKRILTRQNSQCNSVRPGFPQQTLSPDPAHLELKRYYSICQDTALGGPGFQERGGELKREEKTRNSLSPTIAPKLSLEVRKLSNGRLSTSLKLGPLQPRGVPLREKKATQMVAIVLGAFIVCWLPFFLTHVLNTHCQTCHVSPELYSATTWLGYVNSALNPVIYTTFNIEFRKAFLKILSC
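Agonist-mode cell screen: cells plated at 1500/well and incubated overnight at 37 °C, then exposed to library compounds for 90 min at 37 °C. Detection reagent was added for 30–60 min at room temperature, and luminescence was read.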
D1 antag = Antagonist of Human D 1 Dopamine Receptor: qHTS. D(1A) dopamine receptor (Homo sapiens), P21728. HEK293 TREx D1 cells, calcium flux, dopamine EC80; stronger effect = lower value. activity change, negative = inhibition, % at 10 µM. 3.2% of 360,000 active; in the data active means activity change below about -30%; further: on the % scale 0 is the no-effect control and ±100 the full control effect
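Tetracycline-induced HEK293 Trex D1 cells, force-coupled to calcium, dye-loaded; compounds added and read 180 s, then EC80 dopamine added and calcium flux tracked kinetically another 180 s.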
D1 PAM = Potentiators of Human D1 Dopamine Receptor: qHTS. potentiation, % at 10 µM. 0.036% of 360,000 active. D(1A) dopamine receptor (Homo sapiens), P21728. HEK293 TREx D1 cells, calcium flux, dopamine EC20 potentiation; in the data active means potentiation above about 30%; further: 0% is about no effect
D3 antag = qHTS of D3 Dopamine Receptor Antagonist: qHTS; max response, negative = inhibition, %; AID 652054, 2013; D3R cells, DiscoveRx beta-arrestin luminescence, antagonist mode; stronger effect = lower value; 2.5% of 360,000 active; in the data active means max response below about -50%; further: on the % scale 0 is the no-effect control and ±100 the full control effect
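Cells plated overnight at 1500 cells/well, then exposed to library compounds with dopamine controls for 90 minutes at 37 degrees C. DiscoveRx reagent added for 30–60 minutes at room temperature; luminescence read, quantitative HTS format.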
D1 agonist = Allosteric Agonists of the Human D1 Dopamine Receptor: qHTS; D(1A) dopamine receptor (Homo sapiens), P21728; HEK293 T-REx D1 cells, calcium flux, agonist mode; activation, % at 2 µM; 1% of 360,000 active; AID 504660, 2011; in the data active means activation above about 30%; further: 0% is about no effect
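Agonism was scored from calcium flux recorded over 180 s (1 read/s) after pintool compound addition, following a 10-cycle baseline. Cells were inducible force-coupled HEK293 TREx D1, plated overnight at 30 C and loaded with no-wash calcium dye.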
The depositor's hits bear a star; ? = inconclusive; · = no result given. In the library only some 6.1% were active in any assay of this set; here they are far more common.

SMILES	DRD3 agonist	D1 antag	D1 PAM	D3 antag	D1 agonist
c1ccc2c(c1)nc(N1CCOCC1)c1c3ccccc3[nH]c21	9	-57*	-4	10	4
COc1cccc(CN2CCC(CO)(CC3CCCCO3)CC2)c1 (configuration not stated)	-30	0	-4	-25	2
O=C(CSc1nc2ccccc2s1)N/N=C/c1cc([N+](=O)[O-])ccc1O	-8	-15	-4	-61*	1
O=C(NCc1ccc(F)cc1)c1cccc2c1C(=O)c1ccc(N3CCC(N4CCCCC4)CC3)cc1S2(=O)=O	0	·	·	3	·
COc1cc(NC(=O)CCN2CCN(C/C=C/c3ccccc3)CC2)cc(OC)c1	3	-12	-11	-59*	8
CC[C@@H](C)[C@@H](C(=O)N1CCN(C(=O)OC(C)(C)C)CC1)n1cc(CCCCNC(=O)OC(C)(C)C)nn1	53*	-7	-4	142	0
Cc1ccc(OCCn2cc(C=O)c3ccccc32)cc1	0	-34*	-4	0	7
CC(C)(C)OC(=O)NCc1ccc(CNC(=O)c2nc[nH]c2C(=O)N2CCN(C(=O)OC(C)(C)C)CC2)cc1	43*	·	-5	46	-1
CC1CCc2nc(NC(=O)C3CCCO3)sc2C1 (configuration not stated)	0	7	6	9	1
C/C=C/C(=O)Nc1cccc(C2=NOC3(C2)C[C@@H](C(N)=O)N(C(=O)/C(C)=C/C)C3)c1 (some centres not stated)	-4	-31*	2	26	2
O=C(CNc1cccc2ccccc12)N/N=C/c1ccc([N+](=O)[O-])cc1	6	-13	-5	3	3
CSc1ncc(Cl)c(C(=O)Nc2ccc(S(=O)(=O)N3CCC(C)CC3)cc2)n1	4	-17	-1	·	5
O=C(NC1CCN(Cc2ccccc2)CC1)c1ccc2c(c1)OCCCO2	-25	-3	-3	-57*	3
CN1CCN(c2ccc(NC(=O)c3cccc(OCc4ccccc4)c3)cc2)CC1	-12	-64*	-8	-14	14
COc1cc(Cl)c(NC(=O)CN(C)S(=O)(=O)c2ccc3c(c2)CCCC(=O)N3)c(OC)c1	6	-23	-9	·	6
Cc1cc(C)n2nc(CNC(=O)c3c(F)cccc3F)nc2n1	-11	1	-2	·	3
Cc1ccc(N2C(=O)[C@@H]3CSC(c4ccc(C(F)(F)F)cc4)N3C2=O)cc1 (some centres not stated)	6	10	-4	·	13
CCOC(=O)N1CCc2c(sc3c2c(=O)n(CCc2ccccc2)c(=O)n3Cc2c(F)cccc2Cl)C1	7	8	0	·	1
CCc1ccccc1Oc1nc(NCc2ccccc2)nc2ccsc12	-5	·	·	-52*	·
COc1ccc(CCN2CCC(CNC(=O)c3cnn(-c4ccc(C)cc4)c3C3CCN(C(=O)OC(C)(C)C)CC3)CC2)cc1	-29	-29	-7	·	58*
CCOc1ccccc1NC(=O)c1cnn2c(C(F)F)cc(-c3ccccc3)nc12	10	-6	1	·	0
O=C(c1ccc2c(Cl)c3c(nc2c1)CCCC3)N1CCN(c2ccccc2F)CC1	2	5	1	·	3
COc1ccc(OC)c(C(C)NC(=O)Cn2c(=O)cc(C)c3c(C)nn(-c4ccc(C)cc4)c32)c1 (configuration not stated)	-9	6	1	·	3
CC(=O)c1ccc(NC(=O)c2c3c(nc4ccccc24)C(=O)N(C2CCCCC2)C3)cc1	-12	17	2	·	2
COc1ccccc1OCC(=O)N(Cc1nc(-c2ccccc2)no1)C(C)C	9	1	-2	4	1
SMILES	DRD3 agonist	D1 antag	D1 PAM	D3 antag	D1 agonist
COc1cccc(OCCN2CCN(c3ncnc4c3cnn4-c3ccccc3)CC2)c1	48*	-9	-5	10	13
CCc1ccc2occ(CC(=O)NCc3ccccc3)c2c1	-12	-13	0	·	49*
CCCCCN1C(=O)/C(=C/c2c(N3CCc4ccccc4C3)nc3ccccn3c2=O)SC1=S	4	·	·	-3	·
COc1cccc2cc(C(=O)OC(C)C(=O)c3ccc(C)cc3)c(=O)oc12 (configuration not stated)	7	-4	4	-4	3
CCCOc1ccccc1N/C(N)=N/c1nc(C)cc(C)n1	-1	-59*	-14	-20	13
CCOC(=O)c1c(C)oc2ncnc(Nc3ccc(F)cc3Cl)c12	0	1	0	·	1
O=c1cc(N2CCN(Cc3ccccc3)CC2)[nH]c(=O)n1-c1cccc(C(F)(F)F)c1	1	6	0	8	-2
COc1cccc(CNC(=O)C2CCC(CNS(=O)(=O)c3cccc4nsnc34)CC2)c1 (configuration not stated)	-4	-41*	-7	-8	5
CCCOC(=O)CN1C(=O)c2ccc(C(=O)OCCC)cc2C1=O	7	-28	-4	6	0
COc1cc(NC(=O)CSc2nc3nc(C)c(Cc4ccccc4)c(C)n3n2)cc(OC)c1OC	3	-10	-2	·	-1
CCOC(=O)c1c(/N=C/C2=C(O)CCCC2=O)sc(C)c1C	3	-22	5	3	-1
COC(=O)c1ccc(CN2CCN(C3CCCCC3)C(CCO)C2)cc1 (configuration not stated)	-6	0	-1	7	-1
Cc1cccc(OC(C)C(=O)Nc2ncn[nH]2)c1 (configuration not stated)	9	0	-4	·	1
Cc1ccc2cc(COC(=O)c3cccc([N+](=O)[O-])c3)c(=O)[nH]c2c1	-1	-34*	-7	7	1
COCCOc1cc(NCc2ccccc2)c2ncn(C(C)C)c2c1	-15	·	·	-71*	·
CCn1c(N2CCN(CC(=O)c3ccc(OC)cc3)CC2)nc2ccccc21	-1	-50*	-3	-10	-1
COC(=O)c1ccccc1-c1c2ccc(=N)cc-2oc2cc(N)ccc12	-36	-56*	-5	-64*	507*
CC1CCN(CCC(=O)Nc2ccc(Cl)cc2)CC1	-15	-21	-2	-64*	25
Cc1cc(C)cc(NC(=O)CN2CCN(c3ccccc3)CC2)c1	-4	-32*	-4	11	0
O=C(c1ccccc1F)N1CCC(N2CCCCCC2)CC1	-6	16	-10	?	-3
CC(CN(C)Cc1ccccc1)OC(=O)c1cccs1 (configuration not stated)	-5	-5	0	-76*	-2
